Our source for the inhibition values is ChEMBL document CHEMBL1961873, “Compounds: GSK PKIS; Assays: Nanosyn kinase panel” (2012).

As a reminder, the inhibition is the drop in the measured response relative to a control, in per cent.

For experiment [1], the target named is Sphingosine kinase 1 (Homo sapiens) (UniProt Q9NYA1). Particulars: at 1 µM.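 Also: mean SPHK1 inhibition value reported from the GSK PKIS kinase panel screen.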
Experiment [2] concerns the target T1, Sphingosine kinase 2 (Homo sapiens) (UniProt Q9NRA0).
T1 sequence (whole entry): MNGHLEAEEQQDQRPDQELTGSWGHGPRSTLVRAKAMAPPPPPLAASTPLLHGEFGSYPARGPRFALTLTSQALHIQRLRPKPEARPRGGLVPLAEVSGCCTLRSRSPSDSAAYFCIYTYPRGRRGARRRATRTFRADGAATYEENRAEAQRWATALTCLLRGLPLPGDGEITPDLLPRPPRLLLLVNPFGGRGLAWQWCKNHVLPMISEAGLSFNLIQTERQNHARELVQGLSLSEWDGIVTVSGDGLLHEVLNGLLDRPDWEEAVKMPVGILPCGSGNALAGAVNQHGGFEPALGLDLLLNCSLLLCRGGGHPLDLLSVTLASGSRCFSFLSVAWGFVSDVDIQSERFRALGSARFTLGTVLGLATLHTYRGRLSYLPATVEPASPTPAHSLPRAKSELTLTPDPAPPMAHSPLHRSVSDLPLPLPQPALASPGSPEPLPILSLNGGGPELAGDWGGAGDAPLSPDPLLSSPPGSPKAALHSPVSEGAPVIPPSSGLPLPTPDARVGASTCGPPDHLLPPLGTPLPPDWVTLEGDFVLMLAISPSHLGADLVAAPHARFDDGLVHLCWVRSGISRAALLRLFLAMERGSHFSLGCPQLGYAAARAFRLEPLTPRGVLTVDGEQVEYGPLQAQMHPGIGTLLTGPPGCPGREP
Particulars: at 0.1 µM.

For experiment [3], the target named is T1, Sphingosine kinase 2 (Homo sapiens). Particulars: at 1 µM.
Experiment [4] concerns the target Casein kinase II subunit alpha (Homo sapiens) (UniProt P68400). Particulars: at 0.1 µM.
For experiment [5] the target is unchanged. The settings on record: at 1 µM.
For experiment [6], the target named is T2, Inhibitor of nuclear factor kappa-B kinase subunit alpha (Homo sapiens) (UniProt O15111).
T2 sequence (whole entry): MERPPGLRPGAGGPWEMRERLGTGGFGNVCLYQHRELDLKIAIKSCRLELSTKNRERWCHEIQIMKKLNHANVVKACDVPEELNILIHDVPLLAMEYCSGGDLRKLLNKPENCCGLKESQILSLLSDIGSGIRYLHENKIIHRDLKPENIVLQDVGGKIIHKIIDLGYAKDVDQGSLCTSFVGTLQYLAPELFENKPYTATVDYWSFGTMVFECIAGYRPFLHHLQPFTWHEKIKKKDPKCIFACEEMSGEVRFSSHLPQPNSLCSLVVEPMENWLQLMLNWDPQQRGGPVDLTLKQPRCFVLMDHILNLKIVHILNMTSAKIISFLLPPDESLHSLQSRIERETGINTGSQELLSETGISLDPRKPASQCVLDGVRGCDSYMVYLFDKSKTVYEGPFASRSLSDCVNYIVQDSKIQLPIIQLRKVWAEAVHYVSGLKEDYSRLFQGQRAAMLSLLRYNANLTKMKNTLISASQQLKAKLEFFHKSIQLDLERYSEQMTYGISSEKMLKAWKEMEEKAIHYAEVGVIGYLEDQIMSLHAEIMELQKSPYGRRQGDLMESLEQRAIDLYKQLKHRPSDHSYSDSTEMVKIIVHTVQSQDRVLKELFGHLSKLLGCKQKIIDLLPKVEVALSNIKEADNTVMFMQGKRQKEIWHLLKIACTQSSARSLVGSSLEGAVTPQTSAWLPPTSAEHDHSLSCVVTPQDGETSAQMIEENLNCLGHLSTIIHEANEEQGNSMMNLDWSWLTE
Particulars: at 0.1 µM.

In experiment [7] the target is T2, Inhibitor of nuclear factor kappa-B kinase subunit alpha (Homo sapiens). The settings on record: at 1 µM.
Experiment [8] deals with T3, Inhibitor of nuclear factor kappa-B kinase subunit beta (Homo sapiens) (UniProt O14920).
T3 sequence (whole entry): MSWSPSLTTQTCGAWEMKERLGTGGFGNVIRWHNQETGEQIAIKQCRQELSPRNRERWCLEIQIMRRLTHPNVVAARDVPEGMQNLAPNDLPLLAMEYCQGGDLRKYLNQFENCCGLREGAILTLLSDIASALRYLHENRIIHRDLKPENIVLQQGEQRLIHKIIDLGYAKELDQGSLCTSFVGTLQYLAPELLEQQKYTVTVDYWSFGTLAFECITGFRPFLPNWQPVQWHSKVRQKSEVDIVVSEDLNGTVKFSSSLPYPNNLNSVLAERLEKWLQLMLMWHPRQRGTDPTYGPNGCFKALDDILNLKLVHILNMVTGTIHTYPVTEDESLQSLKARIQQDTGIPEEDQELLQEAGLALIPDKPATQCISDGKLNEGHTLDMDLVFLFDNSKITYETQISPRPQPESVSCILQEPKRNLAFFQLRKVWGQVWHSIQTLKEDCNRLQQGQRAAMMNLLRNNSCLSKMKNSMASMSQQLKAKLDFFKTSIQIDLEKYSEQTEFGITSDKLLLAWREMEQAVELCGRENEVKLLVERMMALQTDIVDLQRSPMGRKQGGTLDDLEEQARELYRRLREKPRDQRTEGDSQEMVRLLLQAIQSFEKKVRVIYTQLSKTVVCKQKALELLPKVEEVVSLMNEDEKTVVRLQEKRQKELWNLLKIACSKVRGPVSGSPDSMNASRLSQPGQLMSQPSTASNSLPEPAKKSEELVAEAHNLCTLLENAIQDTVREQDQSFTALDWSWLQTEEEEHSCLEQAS
Particulars: at 0.1 µM.

For experiment [9], the target named is T3, Inhibitor of nuclear factor kappa-B kinase subunit beta (Homo sapiens). The settings on record: at 1 µM.
Experiment [10] has as its target T4, Inhibitor of nuclear factor kappa-B kinase subunit epsilon (Homo sapiens) (UniProt Q14164).
T4 sequence (whole entry): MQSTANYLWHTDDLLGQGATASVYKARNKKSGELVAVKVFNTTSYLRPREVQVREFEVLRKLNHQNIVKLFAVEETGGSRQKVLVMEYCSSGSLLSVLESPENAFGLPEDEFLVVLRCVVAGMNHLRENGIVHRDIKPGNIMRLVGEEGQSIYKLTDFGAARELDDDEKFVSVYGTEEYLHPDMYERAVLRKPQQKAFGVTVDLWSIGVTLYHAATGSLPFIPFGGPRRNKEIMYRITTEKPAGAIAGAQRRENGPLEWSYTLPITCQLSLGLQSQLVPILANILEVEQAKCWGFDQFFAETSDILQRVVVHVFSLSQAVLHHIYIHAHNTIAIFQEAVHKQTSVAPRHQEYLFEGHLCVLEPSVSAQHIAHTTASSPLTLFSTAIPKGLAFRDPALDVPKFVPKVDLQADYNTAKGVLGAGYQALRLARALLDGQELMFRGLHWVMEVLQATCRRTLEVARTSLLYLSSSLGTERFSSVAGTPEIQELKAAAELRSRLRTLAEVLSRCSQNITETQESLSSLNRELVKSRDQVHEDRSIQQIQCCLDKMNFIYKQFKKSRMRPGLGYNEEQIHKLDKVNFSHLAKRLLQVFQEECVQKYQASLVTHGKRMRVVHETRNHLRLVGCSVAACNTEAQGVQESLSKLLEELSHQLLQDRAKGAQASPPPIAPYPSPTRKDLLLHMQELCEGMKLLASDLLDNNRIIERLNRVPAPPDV
The settings on record: at 0.1 µM.

Experiment [11] addresses T4, Inhibitor of nuclear factor kappa-B kinase subunit epsilon (Homo sapiens). The settings on record: at 1 µM.
The target of experiment [12] is T5, Serine/threonine-protein kinase Nek1 (Homo sapiens) (UniProt Q96PY6).
T5 sequence (whole entry): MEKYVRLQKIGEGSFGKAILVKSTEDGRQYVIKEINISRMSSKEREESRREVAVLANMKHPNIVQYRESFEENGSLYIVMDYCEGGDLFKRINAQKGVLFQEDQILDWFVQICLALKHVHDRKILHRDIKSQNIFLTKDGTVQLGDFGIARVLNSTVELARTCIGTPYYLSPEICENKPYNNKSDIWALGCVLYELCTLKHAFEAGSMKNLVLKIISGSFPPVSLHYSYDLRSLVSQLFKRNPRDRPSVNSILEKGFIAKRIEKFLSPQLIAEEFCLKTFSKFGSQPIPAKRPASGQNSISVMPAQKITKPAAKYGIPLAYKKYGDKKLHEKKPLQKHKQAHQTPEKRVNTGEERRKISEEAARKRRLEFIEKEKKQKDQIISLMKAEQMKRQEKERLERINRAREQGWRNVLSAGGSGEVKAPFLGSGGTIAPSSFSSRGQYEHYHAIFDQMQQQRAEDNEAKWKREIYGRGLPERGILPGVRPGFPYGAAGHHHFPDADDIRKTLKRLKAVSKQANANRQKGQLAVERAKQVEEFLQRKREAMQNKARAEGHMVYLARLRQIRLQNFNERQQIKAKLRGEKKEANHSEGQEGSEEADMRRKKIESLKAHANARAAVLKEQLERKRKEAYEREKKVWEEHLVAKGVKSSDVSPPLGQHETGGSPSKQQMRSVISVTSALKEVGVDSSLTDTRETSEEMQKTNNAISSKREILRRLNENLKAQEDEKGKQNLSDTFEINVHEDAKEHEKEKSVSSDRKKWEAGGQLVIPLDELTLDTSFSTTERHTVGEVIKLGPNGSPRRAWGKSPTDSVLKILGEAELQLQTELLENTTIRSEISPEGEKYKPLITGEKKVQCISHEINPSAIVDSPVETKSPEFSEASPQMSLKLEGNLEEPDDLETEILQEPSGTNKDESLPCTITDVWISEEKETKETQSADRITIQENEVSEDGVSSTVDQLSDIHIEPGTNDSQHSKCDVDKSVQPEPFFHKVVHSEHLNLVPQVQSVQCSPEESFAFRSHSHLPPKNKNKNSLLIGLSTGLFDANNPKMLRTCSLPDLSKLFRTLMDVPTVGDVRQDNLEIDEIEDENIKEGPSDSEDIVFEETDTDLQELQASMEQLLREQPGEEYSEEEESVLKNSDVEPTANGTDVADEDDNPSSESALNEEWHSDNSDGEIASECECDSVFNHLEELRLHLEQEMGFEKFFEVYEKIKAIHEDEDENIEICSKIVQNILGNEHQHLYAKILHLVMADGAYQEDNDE
Particulars: at 0.1 µM.

For experiment [13], the target named is T5, Serine/threonine-protein kinase Nek1 (Homo sapiens). Particulars: at 1 µM.
Experiment [14] deals with T6, Serine/threonine-protein kinase Nek2 (Homo sapiens) (UniProt P51955).
T6 sequence (whole entry): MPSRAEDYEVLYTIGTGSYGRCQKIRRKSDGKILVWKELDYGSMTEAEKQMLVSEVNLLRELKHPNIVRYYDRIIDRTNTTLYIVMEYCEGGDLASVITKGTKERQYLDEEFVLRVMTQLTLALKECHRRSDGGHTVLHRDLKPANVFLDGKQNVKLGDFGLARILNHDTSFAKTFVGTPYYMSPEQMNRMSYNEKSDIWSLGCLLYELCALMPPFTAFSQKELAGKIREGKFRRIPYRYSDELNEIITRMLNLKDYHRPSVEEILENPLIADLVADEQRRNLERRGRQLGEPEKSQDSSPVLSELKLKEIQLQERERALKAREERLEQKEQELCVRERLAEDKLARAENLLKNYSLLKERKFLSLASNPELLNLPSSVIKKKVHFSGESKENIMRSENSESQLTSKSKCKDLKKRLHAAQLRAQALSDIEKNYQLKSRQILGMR
Particulars: at 0.1 µM.

Experiment [15] addresses T6, Serine/threonine-protein kinase Nek2 (Homo sapiens). Particulars: at 1 µM.
Experiment [16] has as its target Serine/threonine-protein kinase Nek6 (Homo sapiens) (UniProt Q9HC98). Particulars: at 0.1 µM.
The target is the same in experiment [17]. Particulars: at 1 µM.
For experiment [18], the target named is Serine/threonine-protein kinase Nek7 (Homo sapiens) (UniProt Q8TDX7). Particulars: at 0.1 µM.
For experiment [19] the target is unchanged. Particulars: at 1 µM.
For experiment [20], the target named is T7, Serine/threonine-protein kinase Nek9 (Homo sapiens) (UniProt Q8TD19).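 Also: reported value is the mean percent inhibition of NEK9.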
T7 sequence (whole entry): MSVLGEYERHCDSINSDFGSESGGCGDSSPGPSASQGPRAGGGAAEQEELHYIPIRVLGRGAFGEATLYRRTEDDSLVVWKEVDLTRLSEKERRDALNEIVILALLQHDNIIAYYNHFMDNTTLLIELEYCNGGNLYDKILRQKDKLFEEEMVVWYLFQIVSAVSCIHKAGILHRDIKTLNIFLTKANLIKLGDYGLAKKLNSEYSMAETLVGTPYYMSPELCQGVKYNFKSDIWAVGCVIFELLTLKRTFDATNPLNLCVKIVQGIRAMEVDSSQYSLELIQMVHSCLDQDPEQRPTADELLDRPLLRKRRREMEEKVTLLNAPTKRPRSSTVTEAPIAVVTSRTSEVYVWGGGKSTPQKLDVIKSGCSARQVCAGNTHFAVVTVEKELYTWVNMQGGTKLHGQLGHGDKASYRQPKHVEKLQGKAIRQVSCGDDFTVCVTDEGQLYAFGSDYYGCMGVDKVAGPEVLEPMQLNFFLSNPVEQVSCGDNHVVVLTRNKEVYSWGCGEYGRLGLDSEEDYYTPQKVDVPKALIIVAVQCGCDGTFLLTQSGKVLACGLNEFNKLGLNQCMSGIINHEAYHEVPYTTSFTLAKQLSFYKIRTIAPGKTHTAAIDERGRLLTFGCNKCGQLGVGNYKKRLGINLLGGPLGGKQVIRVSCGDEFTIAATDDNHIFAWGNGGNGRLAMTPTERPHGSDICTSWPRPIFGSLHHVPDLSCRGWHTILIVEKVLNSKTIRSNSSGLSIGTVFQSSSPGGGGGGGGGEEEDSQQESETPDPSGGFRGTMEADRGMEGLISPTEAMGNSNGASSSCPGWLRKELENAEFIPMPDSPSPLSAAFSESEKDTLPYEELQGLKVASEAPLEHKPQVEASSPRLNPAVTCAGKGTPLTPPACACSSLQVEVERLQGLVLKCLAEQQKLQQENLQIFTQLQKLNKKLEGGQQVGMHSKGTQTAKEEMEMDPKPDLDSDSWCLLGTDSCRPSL
Particulars: at 0.1 µM.

Several values for one entry are separate records, joined by “and”; a condition that tells them apart may be missing. Equal entries are not always repeated.

Sequence of Serine/threonine-protein kinase Nek6 (Homo sapiens) (Q9HC98 whole entry): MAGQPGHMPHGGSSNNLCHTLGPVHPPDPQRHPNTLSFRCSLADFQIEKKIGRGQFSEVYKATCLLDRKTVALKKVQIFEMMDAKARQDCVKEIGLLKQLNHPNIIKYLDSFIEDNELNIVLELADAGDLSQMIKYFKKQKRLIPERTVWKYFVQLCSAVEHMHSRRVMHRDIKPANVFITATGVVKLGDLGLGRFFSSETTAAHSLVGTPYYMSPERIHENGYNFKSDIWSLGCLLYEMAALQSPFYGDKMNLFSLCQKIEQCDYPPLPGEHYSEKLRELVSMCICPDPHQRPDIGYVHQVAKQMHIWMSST
Sequence of Casein kinase II subunit alpha (Homo sapiens) (P68400 whole entry, looked up): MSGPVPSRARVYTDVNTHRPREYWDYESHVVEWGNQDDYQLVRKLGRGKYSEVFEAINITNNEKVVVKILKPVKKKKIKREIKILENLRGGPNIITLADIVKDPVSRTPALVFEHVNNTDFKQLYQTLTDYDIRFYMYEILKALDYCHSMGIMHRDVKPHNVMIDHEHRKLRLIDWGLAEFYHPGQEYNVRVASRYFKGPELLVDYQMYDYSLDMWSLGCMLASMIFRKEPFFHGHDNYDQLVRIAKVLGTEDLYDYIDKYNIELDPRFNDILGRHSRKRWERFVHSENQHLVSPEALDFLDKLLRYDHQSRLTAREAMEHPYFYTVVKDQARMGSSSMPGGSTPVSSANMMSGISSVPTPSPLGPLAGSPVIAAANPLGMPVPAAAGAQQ
Sequence of Serine/threonine-protein kinase Nek7 (Homo sapiens) (Q8TDX7 whole entry, looked up): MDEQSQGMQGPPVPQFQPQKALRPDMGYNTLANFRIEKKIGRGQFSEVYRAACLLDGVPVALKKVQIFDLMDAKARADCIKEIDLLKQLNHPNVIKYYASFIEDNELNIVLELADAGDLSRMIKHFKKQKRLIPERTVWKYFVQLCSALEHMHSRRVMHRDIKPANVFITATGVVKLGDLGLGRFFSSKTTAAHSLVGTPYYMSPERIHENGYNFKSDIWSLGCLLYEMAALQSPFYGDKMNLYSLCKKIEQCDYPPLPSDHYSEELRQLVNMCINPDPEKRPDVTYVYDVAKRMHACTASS
Sequence of Sphingosine kinase 1 (Homo sapiens) (Q9NYA1 whole entry): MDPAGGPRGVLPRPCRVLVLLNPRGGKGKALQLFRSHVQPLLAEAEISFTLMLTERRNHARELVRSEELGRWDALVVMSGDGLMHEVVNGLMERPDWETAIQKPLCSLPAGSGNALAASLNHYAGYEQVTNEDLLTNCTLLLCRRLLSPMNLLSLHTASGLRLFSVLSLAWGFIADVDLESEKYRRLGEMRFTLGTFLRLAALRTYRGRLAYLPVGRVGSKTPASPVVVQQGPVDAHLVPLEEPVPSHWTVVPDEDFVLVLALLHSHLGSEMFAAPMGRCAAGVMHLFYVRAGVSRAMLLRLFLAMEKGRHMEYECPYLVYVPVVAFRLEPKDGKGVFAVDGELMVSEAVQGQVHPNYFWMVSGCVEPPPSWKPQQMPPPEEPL

For `Nc1nonc1-c1nc2cnccc2n1C1CC1`, the inhibition was -2.58% and -3.16% in [1]; 0.27% and 0.67% in experiment [2]; 0.49% and 1.53% in [3]; 1.54% and 1.55% in experiment [4]; 1.9% and 1.11% in [5]; 6.14% and 3.82% in experiment [6]. Also, the inhibition in [7] is 1.6% and 3.39%; in experiment [8], 4.31% and 2.15%; in experiment [9] it was 1.3% and 3.29%; in experiment [10] it was 3.18% and 3.84%; in [11] it was 11.3% and 10.2%; in experiment [12], 1.72% and 1.48%. For the same compound, the inhibition in experiment [13] was 6.39% and 2.72%; in [14] it was 5.51% and 2.84%; in experiment [15] it was 4.67% and 4.04%; in experiment [16], 3.25% and -0.01%; in experiment [17], -0.06% and 2.15%; in experiment [18], 3.77% and 4.5%. The inhibition was 2.89% and 3.28% in experiment [19]; 8.67% and 3.36% in [20].
